Rows were chosen to be rich in hits. Some 5% of all compounds tested hit in one or more screens of this group.
PREPL inhibitor: PREPL enzyme inhibitors, primary screen, biochemical, fluorescence polarization | inhibition, % at 5.96 µM | 320,000 tested, 0.68% active | Prolyl endopeptidase-like (Homo sapiens), Q4J6C6 | recombinant PREPL, fluorescence polarization activity-based probe; in the data active means inhibition above about 43%;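 further: 0% = enzyme with DMSO and 100% = wells lacking enzyme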
Target sequence (Q4J6C6 whole entry, looked up): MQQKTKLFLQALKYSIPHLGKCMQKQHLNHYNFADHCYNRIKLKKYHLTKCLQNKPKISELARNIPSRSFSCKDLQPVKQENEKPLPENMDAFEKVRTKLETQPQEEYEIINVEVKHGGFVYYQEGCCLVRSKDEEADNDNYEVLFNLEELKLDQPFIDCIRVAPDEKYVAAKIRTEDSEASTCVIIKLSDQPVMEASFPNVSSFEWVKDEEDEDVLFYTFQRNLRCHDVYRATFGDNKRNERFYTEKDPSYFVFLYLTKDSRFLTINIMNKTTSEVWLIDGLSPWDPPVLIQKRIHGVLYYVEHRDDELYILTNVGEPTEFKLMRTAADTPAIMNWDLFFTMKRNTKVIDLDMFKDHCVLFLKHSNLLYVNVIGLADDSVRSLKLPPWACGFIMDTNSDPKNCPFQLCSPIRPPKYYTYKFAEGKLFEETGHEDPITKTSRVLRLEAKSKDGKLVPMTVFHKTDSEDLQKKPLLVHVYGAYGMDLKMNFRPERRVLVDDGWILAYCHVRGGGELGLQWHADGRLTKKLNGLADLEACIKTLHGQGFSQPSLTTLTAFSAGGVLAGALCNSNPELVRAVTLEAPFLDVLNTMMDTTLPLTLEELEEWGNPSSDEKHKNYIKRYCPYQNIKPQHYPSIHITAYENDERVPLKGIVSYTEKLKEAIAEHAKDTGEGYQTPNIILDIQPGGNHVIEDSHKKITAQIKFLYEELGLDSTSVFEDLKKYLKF
AI-2 QS modul: Vibrio harveyi AI-2 quorum sensing modulators, primary screen, JMH597 strain, luminescence/OD600 ratio; 300,000 tested, 0.4% active; Vibrio harveyi JMH597 AI-2 luminescence/OD600 ratio, 9 h; hits give low values; strain lacks LuxN and CqsS sensors; 0 = neutral-control median; activity change, % at 7.5 µM; in the data active means activity change below about -75%, passing the limit was not always enough;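 further: luminescence divided by OD600 gain over 9 h not by final OD600 alone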
CHT PAM: CHT positive allosteric modulators, primary screen, cell-based, membrane potential dye, choline EC20; CHT-expressing cells; hits give high values; LV-AA mutant CHT in HEK293 cells; B-score at 10 µM; 310,000 tested, 0.49% active; AID 488977, 2010;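 active means initial fluorescence not abnormally high and integrated response B-score, plate-corrected, over 3 SD above library mean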
CHT block: inhibitors of human choline transporter CHT. High affinity choline transporter 1 (Homo sapiens), Q9GZV3. CHT-expressing cells, membrane potential dye, choline response; hits give low values. B-score at 10 µM. 310,000 tested, 0.86% active. AID 488975, 2010;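 active means B-score over 3 SD under the library average, and starting fluorescence ratio not unusually high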;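 further: choline stimulus applied at its EC90 after an EC20 pre-addition; B-score computed on integrated fluorescence ratio after choline addition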
ALR H2O2 inh: inhibitors of human ALR sulfhydryl oxidase, primary screen, biochemical, H2O2 detection, HRP-luminol luminescence, single point | inhibition, % (test concentration not listed) | 290,000 tested, 3.8% active | purified ALR, DTT oxidation | AID 485317, 2010 | FAD-linked sulfhydryl oxidase ALR (Homo sapiens), P55789;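 active means mean replicate inhibition above about 79%, with every replicate also reaching it, limit read from the data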
Active calls of the source: *; i = inactive; . = not tested or not shown.

SMILES	PREPL inhibitor	AI-2 QS modul	CHT PAM	CHT block	ALR H2O2 inh
O=C(CCc1ccccn1)N1CCCC(Nc2ccc(F)cc2)C1 (stereo not given)	10	-10	i	i	99*
Cc1ccc2c(=O)cc(C(=O)Nc3ccc(S(=O)(=O)Nc4onc(C)c4C)cc3)oc2c1	7	23	i	i	97*
Oc1cccc(/C=N/NC(=S)NCCN2CCOCC2)c1O	28	0	i	i	100*
COc1ccc(S(=O)(=O)Nc2ccc3c(c2)C(=O)N([C@H](C)CO)C[C@H](C)[C@@H](CN(C)C(=O)Nc2c(C)noc2C)O3)cc1	10	.	.	.	-2
COC(=O)c1sc(NC(=O)c2ccc(Cn3cc(Cl)cn3)o2)c(C#N)c1C	16	3	i	i	88*
Cc1ccc(CN2CCN(Cc3cn[nH]c3C3CCCCC3)CC2CCO)cc1 (stereo not given)	15	9	i	i	-5
CC(C)C(C)(C#N)NC(=O)CSc1nc2scc(-c3ccco3)c2c(=O)n1-c1ccccc1 (stereo not given)	10	19	i	i	4
N#C/C(=N\Nc1ccc(F)cc1)C(=N)N1CCCCC1	19	2	i	i	64
Cc1cc(C(=O)C(=O)O)c(C)n1-c1ccc(Cl)c(Cl)c1	-9	5	i	i	95*
CCN1CCCC1CNC(=O)CSCc1nc(-c2ccccc2C)oc1C (stereo not given)	5	17	i	i	100*
CC1(C)SC(=S)N(/N=C/c2ccccc2)C1N(O)C(=O)Nc1ccc([N+](=O)[O-])cc1 (stereo not given)	-62	-1	i	i	2
CCOC(=O)CSc1ccc2nnc(-c3cccs3)n2n1	6	31	i	i	24
CN(C)S(=O)(=O)n1cnc([C@@H]2[C@@H]3C(=O)OC[C@@H]3C[C@]23N=CN(Cc2ccccc2)C3=O)c1	-3	.	.	.	-7
N=C1C(c2nc3ccccc3s2)=C(O)CN1Cc1ccco1	22	24	i	i	98*
O=C(O)/C=C/C(=O)c1ccc2c(c1)CCc1ccccc1-2	-3	-89*	i	i	59
CCn1nnc(-c2ccccc2NS(=O)(=O)c2ccc(S(=O)(=O)N(C)C3CCCCC3)cc2)n1	1	21	i	i	-1
C=CCOc1cccc(/C=N/NC(=O)CC(=O)NC2CCCCC2)c1	-3	38	i	i	-14
COc1ccc(-c2nc(CS(=O)CC(=O)NC3CCCCC3)c(C)o2)cc1OC (stereo not given)	-3	35	i	i	99*
O=C(O)c1cc([N+](=O)[O-])ccc1NCc1ccccn1	-6	.	i	i	-5
COc1ccc(N=c2scc(-c3ccc(OC)cc3)n2CCO)cc1	27	1	i	i	86*
CNCC(=O)N1CCN(c2ncc(C(F)(F)F)cc2Cl)CC1	1	6	i	i	-5
COc1cc(CC2COC(=O)C2(O)Cc2ccc(O)c(OC)c2)ccc1O (stereo not given)	5	12	i	i	87*
Cc1ccc(C)c(OCCC(=O)OCC(=O)NNC(=O)c2ccccc2)c1	-1	.	.	.	-4
Cc1c(Cc2ccccc2)c(=O)oc2cc(OCc3nn[nH]n3)ccc12	-17	36	i	i	98*
CCOC(=O)/C(C#N)=C\N(C)C	9	15	i	i	2
SMILES	PREPL inhibitor	AI-2 QS modul	CHT PAM	CHT block	ALR H2O2 inh
COc1ccc(-c2csc(NC(=O)CSCC(=O)Nc3cc(C)on3)n2)cc1OC	12	22	i	i	99*
CC(=O)N1CSCC1C(=O)NNS(=O)(=O)c1ccccc1 (stereo not given)	-1	13	i	i	6
COc1cccc(/C=N/NC(=O)CNC(=O)c2ccco2)c1O	-2	13	i	i	63
Cc1nnc2ccc(N3CCN(c4cccc(C(F)(F)F)c4)CC3)nn12	15	1	i	i	-10
NC(=O)SCC(=O)Nc1cccc(Cl)c1	11	49	i	i	99*
CC/C=C\C/C=C\C/C=C\CCCCCCCC(=O)O	3	.	i	i	20
Oc1ccc(/C=N/N=C/c2ccc(O)c(O)c2)cc1O	13	23	i	i	99*
O=C(c1ccc(CS(=O)c2ccccc2Cl)o1)N1CCOCC1 (stereo not given)	0	17	i	i	6
Cc1ccc2cc(C#N)c(N3CCCN(C(=O)C4CCCO4)CC3)nc2c1C (stereo not given)	12	4	i	-6.1*	-11
COc1ccc(NC2=C(c3ccc(OC)cc3)C(=O)c3ccccc32)cc1	3	16	i	i	.
COc1cc(/C=C2/C(=O)N(c3ccc(C(=O)O)cc3)N=C2C)cc(OC)c1O	.	16	i	i	93*
COc1ccc2oc(=O)cc(CN3CCN(Cc4ccc(OC)c(OC)c4OC)CC3)c2c1	.	16	i	i	-6
COc1ccc(CNCc2cn(-c3cccc(F)c3)nc2-c2ccc(C)o2)cc1	24	34	i	i	-4
CCCS(=O)(=O)N1CCN=C1SCc1ccc(F)cc1	0	10	i	i	92*
O=C(O)c1ccc(N2C(=O)CC(N3CCN(c4ccc(Cl)cc4)CC3)C2=O)cc1 (stereo not given)	-10	11	i	i	23
C/C(=N\Nc1ccc(S(=O)(=O)Nc2ccccc2)cc1[N+](=O)[O-])c1ccncc1	20	18	i	i	-20
O=[N+]([O-])c1ccc(CNc2cccc(Cl)c2)s1	30	-21	i	i	-12
CN(C)c1cccc(C(=O)NCc2ccccc2)c1	2	-5	i	i	96*
Cc1ccc(-n2c(SCC(=O)Nc3ccc(Cl)cc3)nc(O)cc2=O)cc1	-19	7	i	i	94*
O=C(O)c1ccccc1Nc1cccc(C(F)(F)F)c1	7	.	.	.	.
O=C(N/N=C\c1ccc(Cl)cc1)c1sccc1-n1cccc1	-6	21	i	i	.
NC(=S)N/N=C/c1cccc(O)c1O	8	40	i	i	98*
O=C(N/N=C/c1ccc(O)cc1)c1cc(C2CC2)[nH]n1	0	15	i	i	99*
CN(C)c1ccc(/C=C/c2ccc3ccccc3n2)cc1	60*	0	i	i	44
O=c1oc2ccccc2cc1-c1ccc(O)cc1O	-8	-18	i	i	99*
O=C(NCC(c1ccco1)N1CCN(c2ccc(F)cc2)CC1)OCc1ccccc1 (stereo not given)	-12	37	i	i	16
CCCCN(C)CCNC(=O)CCNC(=O)Cn1ccc2ccccc2c1=O	0	6	i	i	-1

Screening data: PubChem, several laboratories
